Assay results reported in PubChem BioAssay AID1159580 (chemical genetic matrix, 2015).
Several values for one entry are separate records, joined by “and”; a condition that tells them apart may be missing. Equal entries are not always repeated. Hit rate of the full screen: of about 5,500 compounds, about 2,000 (36%) were called active. Not shown: some 18% with an inconclusive outcome. Rule as the data show it: active = normalized growth mostly below about 0.91 (no sharp cut-off); inconclusive = no clear call, values can overlap the other calls; inactive = mostly above about 0.92. This is one part of the list.

Test: chemical genetic growth profiling, strain panel (AID 1159580);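 also: tested at 20 µM; growth read once vehicle control cultures reached saturation at 30 °C; 1 = growth at the plate median or of vehicle wells; lower values mean less growth of the strain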
Conditions: S. cerevisiae deletion strains, growth OD

Measured: normalized growth

CCOC(=O)CCC(=O)O[C@H]1[C@H](O[C@@H]2[C@@H](C)[C@H](O[C@H]3C[C@@](C)(OC)[C@@H](O)[C@H](C)O3)[C@@H](C)C(=O)O[C@H](CC)[C@@](C)(O)[C@H](O)[C@@H](C)C(=O)[C@H](C)C[C@@]2(C)O)O[C@H](C)C[C@@H]1N(C)C
inactive: locus YAL021C, strain ccr4, hits give low values 1.01 | locus YAL026C, strain drs2, hits give low values 1.02 | locus YAL030W, strain snc1, hits give low values 0.99 | locus YBL061C, strain skt5, hits give low values 0.994 | locus YBR009C, strain hhf1, hits give low values 0.993 | locus YBR021W, strain FUR4, hits give low values 0.997 | locus YBR023C, strain chs3, hits give low values 0.999 | locus YBR171W, strain sec66, hits give low values 1.01 | locus YBR229C, strain ROT2, hits give low values 0.949 | locus YBR231C, strain swc5, hits give low values 0.971 | locus YBR279W, strain paf1, hits give low values 1.01 | locus YCL011C, strain gbp2, hits give low values 1.01 | locus YCL016C, strain dcc1, hits give low values 0.992 | locus YCL029C, strain bik1, hits give low values 0.99 | locus YCL069W, strain vba3, hits give low values 1 | locus YCR088W, strain abp1, hits give low values 1.01 | locus YDL005C, strain med2, hits give low values 0.994 | locus YDL035C, strain GPR1, hits give low values 0.945 | locus YDL040C, strain nat1, hits give low values 0.995 | locus YDL074C, strain BRE1, hits give low values 0.962 | locus YDL101C, strain DUN1, hits give low values 0.977 | locus YDL134C, strain PPH21, hits give low values 0.963 | locus YDL185W, strain tfp1, hits give low values 0.971 | locus YDL192W, strain arf1, hits give low values 0.985 | locus YDR001C, strain nth1, hits give low values 1.01 | locus YDR069C, strain doa4, hits give low values 0.983 | locus YDR101C, strain arx1, hits give low values 0.953 | locus YDR137W, strain rgp1, hits give low values 1.01 | locus YDR150W, strain NUM1, hits give low values 0.988 | locus YDR159W, strain sac3, hits give low values 0.979 | locus YDR162C, strain NBP2, hits give low values 0.955 | locus YDR195W, strain ref2 0.956 | locus YDR297W, strain sur2, hits give low values 1 | locus YDR318W, strain mcm21, hits give low values 0.996 | locus YDR334W, strain swr1, hits give low values 1 | locus YDR335W, strain msn5, hits give low values 0.993 | locus YDR388W, hits give low values 0.984 | locus YDR392W, strain spt3, hits give low values 1.03 | locus YDR502C, strain sam2, hits give low values 0.991 | locus YEL003W, strain gim4, hits give low values 1.01 | locus YEL037C, strain rad23, hits give low values 1.01 | locus YEL061C, strain CIN8 (second series), hits give low values 1.02 | locus YEL061C, strain CIN8, hits give low values 0.989 | locus YER015W, strain faa2, hits give low values 0.986 | locus YER016W, strain bim1, hits give low values 1.01 | locus YER110C, hits give low values 0.99 | locus YER111C, strain swi4, hits give low values 0.996 | locus YER155C, strain BEM2 (second series), hits give low values 0.985 | locus YER155C, strain BEM2, hits give low values 0.999 | locus YER167W, strain BCK2, hits give low values 0.999 | locus YFR010W, strain ubp6, hits give low values 1.03 | locus YGL078C, strain dbp3, hits give low values 0.994 | locus YGL086W, strain mad1, hits give low values 0.972 | locus YGL167C, strain pmr1, hits give low values 1 | locus YGL173C, strain kem1, hits give low values 1 | locus YGL227W, strain vid30, hits give low values 1.01 | locus YGL240W, strain doc1, hits give low values 0.975 | locus YGL248W, strain PDE1, hits give low values 0.986 | locus YGL253W, strain hxk2, hits give low values 1.01 | locus YGR135W, strain pre9, hits give low values 1.05 | locus YGR252W, strain gcn5, hits give low values 1.07 | locus YHR013C, strain ard1, hits give low values 0.997 | locus YHR027C, strain rpn1, hits give low values 1.02 | locus YHR030C, strain SLT2, hits give low values 0.995 and 1.03 | locus YHR079C, strain IRE1 (second series), hits give low values 0.962 | locus YHR079C, strain IRE1, hits give low values 1.04 | locus YHR094C, strain hxt1, hits give low values 0.985 | locus YHR129C, strain ARP1, hits give low values 0.986 | locus YHR142W, strain chs7, hits give low values 1.03 | locus YHR200W, strain rpn10, hits give low values 0.98 | locus YIL066C, strain RNR3, hits give low values 0.974 | locus YIL073C, strain SPO22, hits give low values 1 | locus YIL125W, strain kgd1, hits give low values 0.985 | locus YIR030C, strain dcg1, hits give low values 0.997 | locus YJL092W, strain hpr5, hits give low values 1.01 | locus YJL095W, strain BCK1 (second series), hits give low values 0.99 | locus YJL095W, strain BCK1, hits give low values 0.99 and 1.02 | locus YJL115W, strain asf1, hits give low values 1 | locus YJL129C, strain trk1, hits give low values 1 | locus YJL134W, strain LCB3, hits give low values 0.993 | locus YJL154C, strain vps35, hits give low values 1.01 | locus YJL164C, strain tpk1, hits give low values 0.999 | locus YJL166W, strain qcr8, hits give low values 0.993 | locus YJL168C, strain set2, hits give low values 0.985 | locus YJL187C, strain SWE1 (second series), hits give low values 0.991 | locus YJR043C, strain POL32, hits give low values 0.963 | locus YJR066W, strain TOR1, hits give low values 0.89 | locus YJR075W, strain HOC1, hits give low values 0.983 | locus YKL009W, strain mrt4, hits give low values 0.971 | locus YKL068W, hits give low values 0.987 | locus YKL085W, strain MDH1 (second series), hits give low values 0.995 | locus YKL085W, strain MDH1, hits give low values 0.995 | locus YKL160W, strain elf1, hits give low values 1 | locus YKR001C, strain vps1, hits give low values 0.981 | locus YKR026C, strain gcn3, hits give low values 1.01 | locus YKR091W, strain srl3, hits give low values 1 | locus YLL001W, strain dnm1, hits give low values 1 | locus YLL026W, hits give low values 0.991 | locus YLL041C, strain sdh2, hits give low values 1 | locus YLR027C, strain aat2, hits give low values 0.986 | locus YLR039C, strain RIC1, hits give low values 0.932 | locus YLR058C, strain SHM2, hits give low values 0.975 | locus YLR102C, strain apc9, hits give low values 0.986 | locus YLR113W, strain HOG1, hits give low values 1.11 | locus YLR221C, strain rsa3, hits give low values 1 | locus YLR258W, strain gsy2, hits give low values 0.983 | locus YLR262C, strain YPT6 (second series), hits give low values 1.04 | locus YLR262C, strain YPT6, hits give low values 0.885 | locus YLR268W, strain sec22, hits give low values 0.97 | locus YLR320W, strain mms22, hits give low values 0.996 | locus YLR330W, strain CHS5, hits give low values 0.985 | locus YLR342W, strain FKS1 (second series), hits give low values 0.985 | locus YLR342W, strain FKS1, hits give low values 0.985 | locus YLR357W, strain rsc2, hits give low values 0.982 | locus YLR370C, strain arc18, hits give low values 1.02 | locus YLR371W, strain rom2, hits give low values 0.992 | locus YLR384C, strain iki3, hits give low values 0.981 | locus YLR418C, strain cdc73, hits give low values 1.01 | locus YML016C, strain PPZ1, hits give low values 0.987 | locus YML032C, strain rad52, hits give low values 0.982 | locus YML120C, strain ndi1, hits give low values 0.995 | locus YML124C, strain tub3, hits give low values 0.988 | locus YMR058W, strain fet3, hits give low values 1.01 | locus YMR078C, strain ctf18, hits give low values 0.983 | locus YMR125W, strain sto1, hits give low values 1.01 | locus YMR129W, hits give low values 0.993 | locus YMR205C, strain PFK2, hits give low values 0.99 | locus YMR223W, strain ubp8, hits give low values 1.03 | locus YMR231W, strain pep5, hits give low values 0.998 | locus YMR263W, strain SAP30, hits give low values 0.984 | locus YMR307W, strain GAS1, hits give low values 0.97 | locus YNL067W, strain RPL9B, hits give low values 0.992 | locus YNL071W, strain lat1, hits give low values 0.996 | locus YNL153C, strain GIM3, hits give low values 0.983 | locus YNL183C, strain NPR1, hits give low values 0.981 | locus YNL209W, strain ssb2, hits give low values 0.991 | locus YNL233W, strain BNI4, hits give low values 0.988 | locus YNL248C, strain rpa49, hits give low values 1.04 | locus YNL250W, strain rad50, hits give low values 0.99 | locus YNL271C, strain bni1, hits give low values 0.997 | locus YNL298W, strain CLA4, hits give low values 0.99 | locus YNL307C, strain MCK1, hits give low values 0.989 | locus YNL322C, strain KRE1 (second series), hits give low values 0.988 | locus YNL322C, strain KRE1, hits give low values 0.995 | locus YNR049C, strain mso1, hits give low values 0.988 | locus YNR052C, strain pop2, hits give low values 1 | locus YOL012C, strain htz1 0.719 | locus YOL147C, strain pex11, hits give low values 0.995 | locus YOR001W, strain rrp6, hits give low values 1 | locus YOR061W, strain CKA2, hits give low values 0.966 | locus YOR069W, strain VPS5, hits give low values 0.991 | locus YOR070C, strain gyp1, hits give low values 0.991 | locus YOR080W, strain dia2, hits give low values 0.978 | locus YOR083W, strain WHI5, hits give low values 1.02 | locus YOR106W, strain vam3, hits give low values 0.989 | locus YOR136W, strain idh2, hits give low values 0.982 | locus YOR144C, strain elg1, hits give low values 0.987 | locus YOR184W, strain ser1, hits give low values 0.98 | locus YOR231W, strain MKK1, hits give low values 1.07 | locus YOR265W, strain rbl2, hits give low values 0.984 | locus YOR270C, strain vph1, hits give low values 1.03 | locus YOR290C, strain snf2, hits give low values 1.03 | locus YOR316C, strain cot1, hits give low values 0.975 | locus YPL051W, strain arl3, hits give low values 0.988 | locus YPL078C, strain atp4, hits give low values 0.991 | locus YPL106C, strain sse1, hits give low values 0.986 | locus YPL240C, strain hsp82, hits give low values 1.01 | locus YPL241C, strain CIN2, hits give low values 0.979 | locus YPL256C, strain CLN2, hits give low values 1.05 | locus YPR119W, strain clb2, hits give low values 0.988 | locus YPR141C, strain kar3, hits give low values 0.987 | locus YPR163C, strain tif3, hits give low values 0.989 | locus YPR167C, strain met16, hits give low values 0.991 | strain wtn01, hits give low values 0.99
